In PubChem BioAssay AID1851 (National Center for Advancing Translational Sciences (NCATS), 2009):
The whole screen tested about 16,000 compounds, of which about 2,600 (16%) were called active. Another 20% or so got no clear call; they are omitted. These entries were drawn from the full list. Unmarked numbers belong to inactive results. Calls follow the shape of the dose curve; as a rule, active = well fitted curve in the direction sought with a large enough effect; inconclusive = small, poorly fitted or top-dose-only effect, or effect the other way; inactive = no such curve, though single readings can be large or run the other way.

These molecules were tested against Cytochrome P450 2D6 (Homo sapiens) (UniProt P10635) (assay: Cytochrome panel assay with activity outcomes). Details: recombinant CYP, pro-luciferin dealkylation, luminescence, p450-cyp2d6; series mostly up to 57.1 µM; activity, negative = inhibition: at the top concentration.
% is scaled to controls: 0 for no effect and ±100 for the full control effect.

Cytochrome P450 2D6 (Homo sapiens), sequence (P10635 whole entry, looked up): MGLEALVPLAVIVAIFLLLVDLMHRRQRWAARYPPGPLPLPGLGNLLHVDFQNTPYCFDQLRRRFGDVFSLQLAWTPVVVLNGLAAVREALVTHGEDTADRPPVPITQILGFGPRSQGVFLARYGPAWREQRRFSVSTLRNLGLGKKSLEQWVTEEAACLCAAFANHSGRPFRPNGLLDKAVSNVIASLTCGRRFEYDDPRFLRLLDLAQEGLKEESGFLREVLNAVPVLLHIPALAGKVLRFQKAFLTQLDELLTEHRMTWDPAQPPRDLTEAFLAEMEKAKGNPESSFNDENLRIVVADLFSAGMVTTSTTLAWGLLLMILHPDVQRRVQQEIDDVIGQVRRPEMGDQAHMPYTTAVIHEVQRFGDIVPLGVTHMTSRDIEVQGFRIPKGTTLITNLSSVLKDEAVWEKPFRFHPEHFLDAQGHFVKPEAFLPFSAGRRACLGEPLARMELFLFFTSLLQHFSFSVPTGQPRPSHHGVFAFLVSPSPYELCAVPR

SMILES	activity, negative = inhibition	AC50
CCCN(CCC)CCNC(=O)C1CCCN(S(=O)(=O)c2ccc3c(c2)oc(=O)n3C)C1 (centres undefined)	-10.6%	
COC(=O)Cc1c(C)nc2nc(NCc3ccccc3OC)[nH]n2c1=O	-2.97%	
COc1ccc(NC(=O)c2ccc(C)cc2Cl)c([N+](=O)[O-])c1		891 nM (active)
Cc1ccc(S(=O)(=O)NC(=O)CSc2nc3ccccc3s2)cc1	-17.9%	
COc1cc(C2SCCCCCCCCCCSC(c3ccc(O)c(OC)c3)SCCCCCCCCCCS2)ccc1O (centres undefined)	6.94% [at 11.4 µM]	
COCCn1c(=O)c(-c2cccs2)nc2cnc(N3CCN(C)CC3)nc21	-2.8%	
N#CCCn1c(=O)c(-c2cccs2)nc2cnc(Nc3ccccc3)nc21	8.86%	
CC1(C)Cc2ccccc2C(N/N=C/c2cccc(F)c2)=N1		11200 nM (active)
CCCS(=O)(=O)N1CCCC(C(=O)NCCN2CCOCC2)C1 (centres undefined)	4.14%	
Cc1ccc(C2=Nc3ccccc3S[C@@H](c3cccc([N+](=O)[O-])c3)C2)cc1	4.11% [at 11.4 µM]	
COCCn1c(=O)c(-c2cccc(C#N)c2)nc2cnc(N3CCOCC3)nc21	-3.05%	
N#C/C(=C\c1ccc(Oc2ccc(C(F)(F)F)cc2[N+](=O)[O-])cc1)c1nc2ccccc2[nH]1	-81.3%	
Cc1ccc(Nc2nc(Cl)nc(N(C)C#N)n2)cc1	1.15%	
CC(C)(C)C(=O)N1CCC(O)(CS(=O)(=O)Cc2ccc(Cl)cc2)CC1	-2.72%	
CC(C)c1ccc2c(c1)CC[C@H]1[C@@](C)(CN)CCC[C@@]21C		1260 nM (active)
Cc1ccc(S(=O)(=O)N[C@H]2COC(=O)[C@H](C)COC(=O)[C@H](C)NC(=O)C/C=C\[C@H]2C)cc1	12.2% [at 11.4 µM]	
CN(C)CCCN1c2ccc3ccccc3c2Sc2cccc(Cl)c21		501 nM (active)
CC(=O)NCCNc1cc(-c2ccccc2CN(C)C)ncn1	9.47%	
Cc1cccc(N2CCN(C(=O)CSCc3c(C)noc3C)CC2)c1C	-27.5%	
COC(=O)C(NNc1ccccc1)(NC(=O)c1ccccc1F)C(F)(F)F (centres undefined)	-16.1%	
Cc1[nH]n(C(C)(C)C)c(=O)c1Sc1ccccc1	-13.6%	
CC(CCc1ccccc1)NS(=O)(=O)c1ccccc1 (centres undefined)	-24%	
CCC(CC)C(=O)Nc1c2cnn(-c3ccccc3)c2nc(=O)n1-c1ccccc1	-3.81%	
CC1CCN(c2ccc(/C=N/n3nnnc3N)cc2[N+](=O)[O-])CC1	2.33%	
Cc1nnc(NC(=O)c2oc3c(ccc4ccccc43)c2C)s1	4.25%	

SMILES	activity, negative = inhibition	AC50
CCc1nn(C)c(-c2n[nH]c(=S)n2N)c1Cl	-3.2%	
CCCCc1c2ccccc2nc2[nH]c3ccccc3c12	-9.3%	
Cc1c2cnccc2c(C)c2c1c1ccccc1n2CCOC(=O)c1ccccc1		3160 nM (active)
Cc1ccc(C(=O)C(OC(=O)CNS(=O)(=O)c2ccccc2)c2ccccc2)cc1 (centres undefined)	15.4%	
COc1ncc2nc(C)c(=O)n(CCC#N)c2n1	6.73%	
CCCCN1CSC(=S)N(Cc2ccccc2)C1		3980 nM (active)
NC1=NC2(CCCCC2)N=C(Nc2ccc(F)cc2F)N1		12600 nM (active)
O=C(O)/C=C\c1c2ccc(=O)c(O)c-2oc2c(O)c(O)ccc12	-4.81% [at 11.4 µM]	
COc1ccc(NC(=O)N2CC[C@@]3(CCCN(S(C)(=O)=O)C3)C2)cc1	20.3%	
COc1cccc(CNC(=O)CCNC(=O)Cn2ccc3ccccc3c2=O)c1	-19.9%	
CC1CCC(=NNC(=O)Cc2ccccc2)CC1 (centres undefined)	-22%	
COC(=O)[C@@]1(Cc2ccc(F)cc2)[C@H]2c3cc(C(=O)N4CCCC4)n(Cc4ccccc4)c3C[C@H]2CN1C(=O)c1ccccc1	-15.3%	
O=C(NC1CCCC1)c1cccnc1N1CCCCCC1	11.3%	
O=C(N/N=C1\CCCc2ccccc21)c1ccc([N+](=O)[O-])cc1Cl	3.67%	
CCN1C(=O)[C@H]2[C@H]3[C@H](O)[C@H](O)C/C(=N/OCC(C)C)[C@@H]3CC[C@@H]2C1=O	8.5% [at 11.4 µM]	
Cc1ccc(C(=O)CSc2nc(C)cc(=O)[nH]2)cc1	-1.53%	
CCCCN1C2=NCCCN2c2ccccc21		5010 nM (active)
CC(C)N(Cc1ccccc1)S(=O)(=O)c1n[nH]c(C(C)(C)C)n1	14.9% [at 11.4 µM]	
CCCNC(=O)OC[C@@H]1O[C@H](CCO/N=C\[C@@H](C)[C@H](OCc2ccccc2)C(C)C)C=C[C@@H]1Oc1ccc(OC)cc1	-8.99% [at 11.4 µM]	
Cc1cc2nc([C@H](C)C(=O)c3ccc(Cl)cc3)c(=O)[nH]c2cc1C	-4.99% [at 11.4 µM]	
Cc1ccc(C(=O)O)cc1N1C(=O)c2cccc3cc(Br)cc(c23)C1=O	2.76%	
Cc1cc(C)n(-c2nc(SCCN(C)C)c3c4c(sc3n2)CCCC4)n1		794 nM (active)
CCOC(=O)N/N=C/c1ccc(C)o1	1.51%	
O=C(O)Cc1cccnc1	16.4% [at 11.4 µM]	
